Experimental data published in PubChem BioAssay AID1159580 (chemical genetic matrix, 2015).
In all, about 5,500 compounds went through this assay and about 2,000 (36%) were called active. Inconclusive results (about 18%) are left out. No stated cut-off is given here; in the data, active means normalized growth mostly below about 0.91 (no sharp cut-off); inconclusive means no clear call, values can overlap the other calls; inactive means mostly above about 0.92. The list shows a part of the results.

Assay: chemical genetic growth profiling, strain panel (AID 1159580);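 further: tested at 20 µM; growth read once vehicle control cultures reached saturation at 30 °C; 1 = growth at the plate median or of vehicle wells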
Settings: growth OD

Measured: normalized growth

COc1ccc2c(=O)cc(-c3ccccc3OC)oc2c1
active: S. cerevisiae deletion strains, locus YAL013W, strain DEP1, stronger effect = lower value 0.743 | S. cerevisiae deletion strains, locus YBR021W, strain FUR4, stronger effect = lower value 0.797 | S. cerevisiae deletion strains, locus YDL192W, strain arf1, stronger effect = lower value 0.763 | S. cerevisiae deletion strains, locus YDR101C, strain arx1, stronger effect = lower value 0.883 | S. cerevisiae deletion strains, locus YDR318W, strain mcm21, stronger effect = lower value 0.866 | S. cerevisiae deletion strains, locus YDR502C, strain sam2, stronger effect = lower value 0.85 | S. cerevisiae deletion strains, locus YER155C, strain BEM2, stronger effect = lower value 0.869 | S. cerevisiae deletion strains, locus YGL086W, strain mad1, stronger effect = lower value 0.833 | S. cerevisiae deletion strains, locus YGL248W, strain PDE1, stronger effect = lower value 0.825 | S. cerevisiae deletion strains, locus YGR078C, strain PAC10, stronger effect = lower value 0.509 | S. cerevisiae deletion strains, locus YGR135W, strain pre9, stronger effect = lower value 0.812 | S. cerevisiae deletion strains, locus YGR252W, strain gcn5, stronger effect = lower value 0.716 | S. cerevisiae deletion strains, locus YHR030C, strain SLT2, stronger effect = lower value 0.539 | S. cerevisiae deletion strains, locus YHR129C, strain ARP1, stronger effect = lower value 0.849 | S. cerevisiae deletion strains, locus YHR200W, strain rpn10, stronger effect = lower value 0.895 | S. cerevisiae deletion strains, locus YIL066C, strain RNR3, stronger effect = lower value 0.819 | S. cerevisiae deletion strains, locus YIR030C, strain dcg1, stronger effect = lower value 0.905 | S. cerevisiae deletion strains, locus YJL095W, strain BCK1, stronger effect = lower value 0.437 | S. cerevisiae deletion strains, locus YJR043C, strain POL32, stronger effect = lower value 0.778 | S. cerevisiae deletion strains, locus YKR001C, strain vps1, stronger effect = lower value 0.709 | S. cerevisiae deletion strains, locus YLR039C, strain RIC1, stronger effect = lower value 0.642 | S. cerevisiae deletion strains, locus YLR268W, strain sec22, stronger effect = lower value 0.767 | S. cerevisiae deletion strains, locus YLR330W, strain CHS5, stronger effect = lower value 0.629 | S. cerevisiae deletion strains, locus YLR342W, strain FKS1 (second series), stronger effect = lower value 0.716 | S. cerevisiae deletion strains, locus YLR371W, strain rom2, stronger effect = lower value 0.728 | S. cerevisiae deletion strains, locus YLR418C, strain cdc73, stronger effect = lower value 0.468 | S. cerevisiae deletion strains, locus YML032C, strain rad52, stronger effect = lower value 0.879 | S. cerevisiae deletion strains, locus YMR223W, strain ubp8, stronger effect = lower value 0.831 | S. cerevisiae deletion strains, locus YMR307W, strain GAS1, stronger effect = lower value 0.49 | S. cerevisiae deletion strains, locus YNL128W, strain TEP1, stronger effect = lower value 0.708 | S. cerevisiae deletion strains, locus YNL233W, strain BNI4, stronger effect = lower value 0.632 | S. cerevisiae deletion strains, locus YNL307C, strain MCK1, stronger effect = lower value 0.526 | S. cerevisiae deletion strains, locus YNR052C, strain pop2, stronger effect = lower value 0.914 | S. cerevisiae deletion strains, locus YOL006C, strain TOP1, stronger effect = lower value 0.484 | S. cerevisiae deletion strains, locus YOL147C, strain pex11, stronger effect = lower value 0.874 | S. cerevisiae deletion strains, locus YOR144C, strain elg1, stronger effect = lower value 0.916 | S. cerevisiae deletion strains, locus YOR184W, strain ser1, stronger effect = lower value 0.671 | S. cerevisiae deletion strains, locus YPL241C, strain CIN2, stronger effect = lower value 0.918 | S. cerevisiae deletion strains, locus YPR163C, strain tif3, stronger effect = lower value 0.748 | S. cerevisiae deletion strains, locus YPR167C, strain met16, stronger effect = lower value 0.902 | S. cerevisiae deletion strains, strain wtn01, stronger effect = lower value 0.802 | S. cerevisiae strains, strain wild type, stronger effect = lower value 0.589
inactive: S. cerevisiae deletion strains, locus YBR229C, strain ROT2, stronger effect = lower value 0.97 | S. cerevisiae deletion strains, locus YCL029C, strain bik1, stronger effect = lower value 0.946 | S. cerevisiae deletion strains, locus YDL035C, strain GPR1, stronger effect = lower value 0.865 | S. cerevisiae deletion strains, locus YDL074C, strain BRE1, stronger effect = lower value 0.81 | S. cerevisiae deletion strains, locus YDL101C, strain DUN1, stronger effect = lower value 0.933 | S. cerevisiae deletion strains, locus YDL185W, strain tfp1, stronger effect = lower value 0.948 | S. cerevisiae deletion strains, locus YDR162C, strain NBP2, stronger effect = lower value 0.843 | S. cerevisiae deletion strains, locus YDR388W, stronger effect = lower value 0.934 | S. cerevisiae deletion strains, locus YER110C, stronger effect = lower value 0.939 | S. cerevisiae deletion strains, locus YGL078C, strain dbp3, stronger effect = lower value 0.934 | S. cerevisiae deletion strains, locus YHR079C, strain IRE1 (second series), stronger effect = lower value 0.941 | S. cerevisiae deletion strains, locus YHR094C, strain hxt1, stronger effect = lower value 0.961 | S. cerevisiae deletion strains, locus YIL073C, strain SPO22, stronger effect = lower value 0.806 | S. cerevisiae deletion strains, locus YIL125W, strain kgd1, stronger effect = lower value 0.938 | S. cerevisiae deletion strains, locus YJL134W, strain LCB3, stronger effect = lower value 0.985 | S. cerevisiae deletion strains, locus YJL168C, strain set2, stronger effect = lower value 0.941 | S. cerevisiae deletion strains, locus YJL187C, strain SWE1 (second series), stronger effect = lower value 0.918 | S. cerevisiae deletion strains, locus YKL009W, strain mrt4, stronger effect = lower value 0.947 | S. cerevisiae deletion strains, locus YKL068W, stronger effect = lower value 0.963 | S. cerevisiae deletion strains, locus YKL085W, strain MDH1 (second series), stronger effect = lower value 0.97 | S. cerevisiae deletion strains, locus YKL085W, strain MDH1, stronger effect = lower value 0.97 | S. cerevisiae deletion strains, locus YLR058C, strain SHM2, stronger effect = lower value 0.949 | S. cerevisiae deletion strains, locus YLR102C, strain apc9, stronger effect = lower value 0.95 | S. cerevisiae deletion strains, locus YLR262C, strain YPT6, stronger effect = lower value 0.65 | S. cerevisiae deletion strains, locus YML016C, strain PPZ1, stronger effect = lower value 0.974 | S. cerevisiae deletion strains, locus YML124C, strain tub3, stronger effect = lower value 0.94 | S. cerevisiae deletion strains, locus YMR078C, strain ctf18, stronger effect = lower value 0.916 | S. cerevisiae deletion strains, locus YNL067W, strain RPL9B, stronger effect = lower value 0.923 | S. cerevisiae deletion strains, locus YNL250W, strain rad50, stronger effect = lower value 0.984 | S. cerevisiae deletion strains, locus YNL271C, strain bni1, stronger effect = lower value 0.939 | S. cerevisiae deletion strains, locus YNL298W, strain CLA4, stronger effect = lower value 0.912 | S. cerevisiae deletion strains, locus YNL322C, strain KRE1, stronger effect = lower value 0.969 | S. cerevisiae deletion strains, locus YOL012C, strain htz1 0.811 | S. cerevisiae deletion strains, locus YOR061W, strain CKA2, stronger effect = lower value 0.976 | S. cerevisiae deletion strains, locus YOR069W, strain VPS5, stronger effect = lower value 0.957 | S. cerevisiae deletion strains, locus YOR136W, strain idh2, stronger effect = lower value 0.931 | S. cerevisiae deletion strains, locus YOR316C, strain cot1, stronger effect = lower value 0.958 | S. cerevisiae deletion strains, locus YPR119W, strain clb2, stronger effect = lower value 0.941 | S. cerevisiae deletion strains, locus YPR141C, strain kar3, stronger effect = lower value 0.96
